CYP2C9 activ: activators of human CYP2C9; recombinant CYP2C9, luciferin-H conversion, luminescence; stronger effect = higher value; factor 1 = untreated enzyme, 0 = blocked; hit rate 1.4% among 96,000; AID 1024; activation factor at 5 µM; P11712;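 active means activation factor of 2 or more for CYP2C9 at a 5 µM dose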;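 further: 0 = sulfaphenazole-blocked wells and 1 = vehicle-only wells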
CYP2C19 activ: activators of human cytochrome P450 2C19; AID 1025; 96,000 tested, under 10 active; recombinant CYP2C19, luciferin-H EGE luminescence; stronger effect = higher value; 0 = fully inhibited enzyme, 1 = untreated enzyme; activation factor at 5 µM; P33261;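 active means activation factor of at least 2 at 5 µM in the primary screen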;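 further: 0 = wells with 2.5 mM tranylcypromine and 1 = vehicle-only wells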
Target sequence (P33261 whole entry, looked up): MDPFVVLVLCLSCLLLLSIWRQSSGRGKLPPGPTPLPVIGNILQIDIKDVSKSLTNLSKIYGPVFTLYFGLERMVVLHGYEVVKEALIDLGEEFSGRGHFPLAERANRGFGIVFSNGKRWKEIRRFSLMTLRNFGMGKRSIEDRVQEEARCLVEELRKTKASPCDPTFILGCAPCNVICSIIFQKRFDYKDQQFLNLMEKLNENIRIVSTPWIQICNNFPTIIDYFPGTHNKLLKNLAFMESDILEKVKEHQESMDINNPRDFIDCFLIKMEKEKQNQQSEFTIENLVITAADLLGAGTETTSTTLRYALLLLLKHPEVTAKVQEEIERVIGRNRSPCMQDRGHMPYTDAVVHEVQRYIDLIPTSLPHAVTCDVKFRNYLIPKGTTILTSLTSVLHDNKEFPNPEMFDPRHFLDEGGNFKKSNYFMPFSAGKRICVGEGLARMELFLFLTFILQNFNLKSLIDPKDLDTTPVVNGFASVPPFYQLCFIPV
CYP2C19 inh: inhibitors of human CYP2C19; P33261; CYP2C19 Supersomes, luciferin-H EGE luminescence, 30 min; inhibition, % at 5 µM; hit rate 21% among 96,000; AID 778;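 active means CYP2C19 inhibition above a set limit at 5 µM in the primary screen, cut at about 50% in these data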;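 further: plate controls were negative control wells for no effect and 2.5 mM tranylcypromine positive control for full effect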
CYP2C9 inhib: blocks human cytochrome P450 2C9. inhibition, % at 5 µM. CYP2C9 Supersomes, luciferin-H conversion, luminescence. P11712. hit rate 20% among 96,000;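 active means blocking of liver enzyme CYP2C9 beyond about 50% at 5 µM, limit read from the data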
EphB4 ephrin blk: blocks human EphB4 binding to ephrin-B2; hit rate 0.15% among 97,000; P54760; EphB4 LBD / TNYL-RAW-Alexa532 peptide, fluorescence polarization; AID 720; inhibition, % at 7 µM;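 active means inhibition above the screen-wide mean inhibition plus 3 SD, cut at about 15% in these data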;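 further: 0% = DMSO wells and 100% = excess unlabeled TNYL-RAW peptide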
Starred values were filed as active, the others as inactive. A selection: hits, their analogues and other compounds. The true share with any hit is near 27%.

How did O=C(COc1ccc(S(=O)(=O)N2CCCC2)cc1)NCCC1=CCCCC1 do in these assays?
CYP2C9 activ: 0.1; CYP2C19 activ: 0.6; CYP2C19 inh: 42.8; CYP2C9 inhib: 85.8*; EphB4 ephrin blk: -4.4

How did CS(=O)(=O)N(CC(=O)Nc1c(F)cccc1F)c1cccc([N+](=O)[O-])c1 do in these assays?
CYP2C9 activ: 0.8; CYP2C19 activ: 0.8; CYP2C19 inh: 21.2; CYP2C9 inhib: 16.8; EphB4 ephrin blk: 9.3

Results for Cc1[nH]c2ccccc2c1-c1nc2ccccc2[nH]1 ?
CYP2C9 activ: 0.3; CYP2C19 activ: 0.6; CYP2C19 inh: 39.2; CYP2C9 inhib: 67.6*

Results for Nc1nc2n(n1)C(c1cccs1)CC(c1ccc(F)cc1)N2 (stereo unspecified) ?
CYP2C9 activ: 0.9; CYP2C19 activ: 0.9; CYP2C19 inh: 14.6; CYP2C9 inhib: 5.1; EphB4 ephrin blk: 4.7

What do the screens show for `O=C(Nc1ccc(Cl)cc1)C1CCCN(S(=O)(=O)c2cnc[nH]2)C1` (stereo unspecified)?
CYP2C9 activ: 0.1; CYP2C19 activ: 0.1; CYP2C19 inh: 89.7*; CYP2C9 inhib: 87.9*; EphB4 ephrin blk: 0.2

Results for COCCN(C(=O)c1ccco1)C(C(=O)NC1CCCC1)c1cccs1 (stereo unspecified) ?
EphB4 ephrin blk: 4.8

Results for Cc1ccc(C)c(NC(=O)CSc2nnc(-c3ccccc3)n2N)c1 ?
CYP2C9 activ: 0.7; CYP2C19 activ: 0.4; CYP2C19 inh: 62.6*; CYP2C9 inhib: 34.9; EphB4 ephrin blk: -9.0

What do the screens show for `Cc1ccc2c(c1)NC(=O)C(N1CCOCC1)(C(F)(F)F)O2` (stereo unspecified)?
CYP2C9 activ: 0.7; CYP2C19 activ: 0.4; CYP2C19 inh: 55.2*; CYP2C9 inhib: 34.1; EphB4 ephrin blk: -3.5

How did COc1cccc(/C=N/Nc2nn3cnnc3c3ccccc23)c1 do in these assays?
CYP2C9 activ: 0.8; CYP2C19 activ: 0.7; CYP2C19 inh: 26.1; CYP2C9 inhib: 17.2; EphB4 ephrin blk: 2.4

Results for O=C(N/N=C\c1ccc(COc2ccc([N+](=O)[O-])cc2)o1)c1cccc(Cl)c1 ?
CYP2C9 activ: 0.4; CYP2C19 activ: 0.7; CYP2C19 inh: 34.1; CYP2C9 inhib: 60.2*; EphB4 ephrin blk: 6.0

What do the screens show for `Cc1ccc(-n2nnnc2SCC(=O)NNC(=O)c2ccco2)c(C)c1`?
CYP2C9 activ: 1.5; CYP2C19 activ: 0.6; CYP2C19 inh: 37.4; CYP2C9 inhib: -53.3; EphB4 ephrin blk: 4.8

How did CC(C)CCOc1ccc(C(=O)O)cc1 do in these assays?
CYP2C9 activ: 0.2; CYP2C19 activ: 0.2; CYP2C19 inh: 82.7*; CYP2C9 inhib: 82.7*; EphB4 ephrin blk: -3.7

Results for CCOc1ccc(C)cc1S(=O)(=O)n1ccc(C)n1 ?
CYP2C9 activ: 2.3*; CYP2C19 activ: 0.5; CYP2C19 inh: 45.8; CYP2C9 inhib: -130.3; EphB4 ephrin blk: 1.1

Results for Clc1ccc(SCCn2cncn2)cc1 ?
CYP2C9 activ: 0.7; CYP2C19 activ: 0.7; CYP2C19 inh: 34.7; CYP2C9 inhib: 31.1; EphB4 ephrin blk: -0.9

What do the screens show for `CCc1nn(-c2ccccc2)c2c1-c1cc(OC)c(OC)cc1C1(N2)C(=O)Nc2ccccc21` (stereo unspecified)?
CYP2C9 activ: 0.2; CYP2C19 activ: 0.8; CYP2C19 inh: 19.1; CYP2C9 inhib: 82.1*; EphB4 ephrin blk: -0.1

Results for Cc1ccc(S(=O)(=O)CC(=O)N2CCCC2)cc1 ?
EphB4 ephrin blk: -0.8

What do the screens show for `Nn1c(-c2ccccc2Cl)nnc1-c1ccccc1Cl`?
EphB4 ephrin blk: 2.1

How did Cn1nc(C(F)(F)F)c(/C=N/OC(=O)c2ccccc2)c1SCc1ccccc1Cl do in these assays?
CYP2C9 activ: 0.6; CYP2C19 activ: 0.6; CYP2C19 inh: 41.4; CYP2C9 inhib: 37.8; EphB4 ephrin blk: 8.5

Results for CCOC(=O)C1CCN(C(=O)CN(c2ccc(OC)cc2)S(=O)(=O)c2c(C)nn(C)c2C)CC1 ?
CYP2C9 activ: 0.5; CYP2C19 activ: 0.7; CYP2C19 inh: 31.3; CYP2C9 inhib: 48.7; EphB4 ephrin blk: -7.8

What do the screens show for `Cc1cc(C)n(-c2nc(NCc3cccnc3)c3c4c(sc3n2)COC(C)(C)C4)n1`?
CYP2C9 activ: 0.4; CYP2C19 activ: 0.6; CYP2C19 inh: 39.4; CYP2C9 inhib: 58.8*; EphB4 ephrin blk: 5.1

What do the screens show for `O=C(NCc1cccs1)C1CCN(c2ccc(S(=O)(=O)N3CCOCC3)cc2Cl)CC1`?
CYP2C9 activ: 0.4; CYP2C19 activ: 0.5; CYP2C19 inh: 47.6; CYP2C9 inhib: 58.5*; EphB4 ephrin blk: 7.2

Screening data deposited in PubChem by several laboratories.
